# Measurements from paper PMC8384837, “Expanding the binding specificity for RNA recognition by a PUF domain”.
# Columns and labels:
# Test in all cases: yeast three-hybrid, YBZ-1, SC-Leu-His + 0.5 mM 3-AT, 4 days
# Details in all cases: tags: N-Gal4 AD-HA kept; label: inside an RPR1-promoter hybrid RNA with tandem MS2 sites; ssRNA
# PUM1 PUF domain R2-MWR = PUM1 PUF domain R2-MWR (Homo sapiens, UniProt Q14671 828-1176, N899M;Y900W;Q903R)
# Procedure, shortened: (§1)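 Sequencing with Illumina followed PCR amplification of the repeat regions from transformants grown four days on SC-Leu (input) or SC-Leu-His + 0.5 mM 3-AT (selection). The transformants were strain YBZ-1 with a LexA–MS2 coat fusion and a HIS3 reporter, carrying Pumilio-1 PUF domain libraries and matching RNA elements. The interaction score is the log change in variant frequency from input to selection, computed in log2 with a pseudocount of 1 for absent variants.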
# PUM1 PUF domain R2-DWQ = PUM1 PUF domain R2-DWQ (Homo sapiens, UniProt Q14671 828-1176, N899D;Y900W)
# Procedure, shortened: as §1
# PUM1 PUF domain R7-RRK = PUM1 PUF domain R7-RRK (Homo sapiens, UniProt Q14671 828-1176, S1079R;N1080R;E1083K)
# Procedure, shortened: as §1
# PUM1 PUF domain R8-RWT = PUM1 PUF domain R8-RWT (Homo sapiens, UniProt Q14671 828-1176, N1122R;Y1123W;Q1126T)
# Procedure, shortened: as §1
# PUM1 PUF domain R6-VWK = molecular target: T1, PUM1 PUF domain R6-VWK (Homo sapiens, UniProt Q14671 828-1176, N1043V;Y1044W;Q1047K)
# T1 sequence: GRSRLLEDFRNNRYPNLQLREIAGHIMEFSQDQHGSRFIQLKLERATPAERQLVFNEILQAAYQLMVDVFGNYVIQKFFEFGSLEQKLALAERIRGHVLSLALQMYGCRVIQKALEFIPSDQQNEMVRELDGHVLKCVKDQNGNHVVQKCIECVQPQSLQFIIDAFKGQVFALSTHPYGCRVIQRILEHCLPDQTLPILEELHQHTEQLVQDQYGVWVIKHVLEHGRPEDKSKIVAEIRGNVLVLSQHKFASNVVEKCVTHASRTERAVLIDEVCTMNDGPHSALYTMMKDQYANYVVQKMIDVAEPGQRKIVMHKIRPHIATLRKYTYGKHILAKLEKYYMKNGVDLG
# Procedure, shortened: as §1
# PUM1 PUF domain R2-LFV = PUM1 PUF domain R2-LFV (Homo sapiens, UniProt Q14671 828-1176, N899L;Y900F;Q903V)
# Procedure, shortened: as §1
# PUM1 PUF domain R4-FHR = PUM1 PUF domain R4-FHR (Homo sapiens, UniProt Q14671 828-1176, N971F;Q975R)
# Procedure, shortened: as §1
# PUM1 PUF domain R1-KME = PUM1 PUF domain R1-KME (Homo sapiens, UniProt Q14671 828-1176, S863K;R864M;Q867E)
# Procedure, shortened: as §1
# PUM1 PUF domain R5-RGQ = PUM1 PUF domain R5-RGQ (Homo sapiens, UniProt Q14671 828-1176, C1007R;R1008G)
# Procedure, shortened: as §1
# PUM1 PUF domain R3-RTH = PUM1 PUF domain R3-RTH (Homo sapiens, UniProt Q14671 828-1176, C935R;R936T;Q939H)
# Procedure, shortened: as §1
sequence,measurement,setting,value
GGCUAGAACUAGUGGAUCCCCCGGCGCCCGGCGGCUCGAGCCCGGGUAAGUGUAAACAGUCUGCAUGCCGCCGGGCGCCAUGCCUGCAGGUCGACUCUAGAAAACAUG,binding signal,PUM1 PUF domain R2-MWR,5.06 log2 enrichment (interaction score)
same,binding signal,PUM1 PUF domain R2-DWQ,4.49 log2 enrichment (interaction score)
GGCUAGAACUAGUGGAUCCCCCGGCGCCCGGCGGCUCGAGCCCGGGUAAGUUUAAAUAGUCUGCAUGCCGCCGGGCGCCAUGCCUGCAGGUCGACUCUAGAAAACAUG,binding signal,PUM1 PUF domain R7-RRK,4.3 log2 enrichment (interaction score)
GGCUAGAACUAGUGGAUCCCCCGGCGCCCGGCGGCUCGAGCCCGGGUAAGUCUAAAUAGUCUGCAUGCCGCCGGGCGCCAUGCCUGCAGGUCGACUCUAGAAAACAUG,binding signal,PUM1 PUF domain R7-RRK,1.72 log2 enrichment (interaction score)
GGCUAGAACUAGUGGAUCCCCCGGCGCCCGGCGGCUCGAGCCCGGGUAAGUGUAAAUAGUCUGCAUGCCGCCGGGCGCCAUGCCUGCAGGUCGACUCUAGAAAACAUG,binding signal,PUM1 PUF domain R8-RWT,4.9 log2 enrichment (interaction score)
same,binding signal,PUM1 PUF domain R6-VWK,5.58 log2 enrichment (interaction score)
GGCUAGAACUAGUGGAUCCCCCGGCGCCCGGCGGCUCGAGCCCGGGUAAGCGUAAAUAGUCUGCAUGCCGCCGGGCGCCAUGCCUGCAGGUCGACUCUAGAAAACAUG,binding signal,PUM1 PUF domain R8-RWT,5.51 log2 enrichment (interaction score)
GGCUAGAACUAGUGGAUCCCCCGGCGCCCGGCGGCUCGAGCCCGGGUAAGUGUAAAAAGUCUGCAUGCCGCCGGGCGCCAUGCCUGCAGGUCGACUCUAGAAAACAUG,binding signal,PUM1 PUF domain R2-DWQ,7.04 log2 enrichment (interaction score)
same,binding signal,PUM1 PUF domain R2-LFV,4.38 log2 enrichment (interaction score)
GGCUAGAACUAGUGGAUCCCCCGGCGCCCGGCGGCUCGAGCCCGGGUAAGUGUAUAUAGUCUGCAUGCCGCCGGGCGCCAUGCCUGCAGGUCGACUCUAGAAAACAUG,binding signal,PUM1 PUF domain R4-FHR,3.37 log2 enrichment (interaction score)
GGCUAGAACUAGUGGAUCCCCCGGCGCCCGGCGGCUCGAGCCCGGGUAAGUGUAAAUCGUCUGCAUGCCGCCGGGCGCCAUGCCUGCAGGUCGACUCUAGAAAACAUG,binding signal,PUM1 PUF domain R1-KME,4.22 log2 enrichment (interaction score)
GGCUAGAACUAGUGGAUCCCCCGGCGCCCGGCGGCUCGAGCCCGGGUAAGUGUUAAUAGUCUGCAUGCCGCCGGGCGCCAUGCCUGCAGGUCGACUCUAGAAAACAUG,binding signal,PUM1 PUF domain R5-RGQ,4.2 log2 enrichment (interaction score)
GGCUAGAACUAGUGGAUCCCCCGGCGCCCGGCGGCUCGAGCCCGGGUAAGUGUCAAUAGUCUGCAUGCCGCCGGGCGCCAUGCCUGCAGGUCGACUCUAGAAAACAUG,binding signal,PUM1 PUF domain R5-RGQ,2.62 log2 enrichment (interaction score)
GGCUAGAACUAGUGGAUCCCCCGGCGCCCGGCGGCUCGAGCCCGGGUAAGUGUAAUUAGUCUGCAUGCCGCCGGGCGCCAUGCCUGCAGGUCGACUCUAGAAAACAUG,binding signal,PUM1 PUF domain R3-RTH,3.6 log2 enrichment (interaction score)
GGCUAGAACUAGUGGAUCCCCCGGCGCCCGGCGGCUCGAGCCCGGGUAAGUGAAAAUAGUCUGCAUGCCGCCGGGCGCCAUGCCUGCAGGUCGACUCUAGAAAACAUG,binding signal,PUM1 PUF domain R6-VWK,7.03 log2 enrichment (interaction score)
